Source: PubChem BioAssay AID686978 (National Center for Advancing Translational Sciences (NCATS), 2013)
In all, about 420,000 compounds went through this assay and about 64,000 (15%) were called active. Another 27% or so got no clear call; they are omitted. The call rests on the fitted dose curve; in most records, active means well fitted inhibition curve with a large enough effect; inconclusive means small, poorly fitted or top-dose-only effect; inactive means flat fitted curve, though single readings scatter. These entries were drawn from the full list. A call without a number means that no potency is given here.
Potency means the concentration at half of the fitted maximal effect.

Assay: qHTS for Inhibitors of human tyrosyl-DNA phosphodiesterase 1 (TDP1): qHTS in cells in absence of CPT; further: nearly all actives have a fitted effect of over 55% in size
Conditions: DT40 Tdp1-/- hTDP1 cells, no CPT, ATP luminescence, 48 h; activity change, negative = growth inhibition: at 46.2 µM (top of the series)
Description: Human tyrosyl-DNA phosphodiesterase 1 (TDP1) is a novel repair gene, and we propose to use it as a new target for anticancer drug development. TDP1 is not an essential protein, but under treatment with topoisomerase I poison (camptothecin: CPT), TDP1 works as a critical factor for cell survival. To directly identify novel TDP1 inhibitors active in a cellular environment, we have knocked-out the Tdp1 gene in chicken DT40 cells (Tdp1-/-) and generated a complemented counterpart cells that contains a stable transfection of the human TDP1 gene (Tdp1-/-;hTDP1 cells). For the primary screen, Tdp1-/-;hTDP1 cells will be exposed to small molecules in the presence or absence of CPT, and their growth kinetics will be evaluated after 48 hours by measuring ATP activity. […] The hit compounds will then be evaluated in the presence or absence of CPT using Tdp1-/- cells. […] In tertiary assays, biochemical gel-based assays will be used to assess whether the hit compounds specifically target TDP1.
To this end, we have screened this cell line against the MLSMR in two primary screens. In one screen we add CPT and in the other we screen in the absence of CPT; this AID represents the screen where CPT was absent.
NIH Chemical Genomics Center [NCGC]
NIH Molecular Libraries Probe Centers Network [MLPCN]
Assay Submitter (PI): Yves Pommier, NCI
DT40-hTDP1 cells without 20 nM Camptothecin (add 20 microL of DMSO in 1 L of cell culture medium) were dispensed at 400 cells/5microL/well in tissue culture treated 1536-well white wall/solid bottom assay plates (Greiner Bio-One North America, NC, U.S.A.) using a Multidrop Combi 8 channel dispenser (Thermo Fisher, Waltham, MA, USA). 23 nL compounds and controls were transferred using the pin tool (Kalypsys, San Diego, CA, USA) to the assay plates. The assay plates were then incubated at 37 masculineC for a minimum 48 hr. Three microL of Cell Titer Glo solution was added to the plates and incubated at RT in dark for 30 min. Luminescence was read using ViewLux (Perkin Elmer) with 1 sec exposure slow speed, high gain and 2x binning.
With `CC(C)=NN1C(=O)c2ccccc2NC1(C)C` the Potency was “inactive”.
With `CNC(=O)C(=O)N/N=C/c1ccccn1` the Potency was “inactive”.
With `Cc1ccccc1NC(=O)c1ccccc1` the Potency was “inactive”.
In the case of `O=C(Nc1ccccc1Br)c1cc(CN2CCCC2)on1`, the Potency was “inactive”.
In the case of `O=C(O)c1ccc(NC(=O)c2ccc(COc3ccc(Cl)cc3)o2)cc1`, the Potency was “inactive”.
In the case of `Cc1cc(OC(=O)c2ccc(Cl)cc2)cc(=O)n1C`, the Potency was “inactive”.
For `CN(c1ccccc1)c1nc(N)c([N+](=O)[O-])c(NCc2ccco2)n1`, the Potency was “inactive”.
For `CCOC(=O)c1ccc(S(=O)(=O)N(CCO)Cc2cc3cc(OC)c(OC)cc3[nH]c2=O)cc1`, the Potency was “inactive”.
For `Cc1ccc(NC(=O)C2CCC(C(C)(C)C)CC2)cc1S(=O)(=O)N1CCOCC1` (centres undefined), the Potency was 20.6 µM (active).
In the case of `CCCN(CC(=O)Nc1ccc(OC)c(OC)c1)CC(=O)Nc1ccc(F)c(F)c1F`, the Potency was “inactive”.
With `Cc1cccc(NC(=O)Nc2cccc(Oc3c(F)c(F)c(F)c(F)c3F)c2)c1` the Potency was 18.4 µM (active).
With `COc1cccc(NC(=O)N2CCC(NC(=O)C(Cc3cccc(C)c3)NC(C)=O)CC2)c1` (centres undefined) the Potency was “inactive”.
In the case of `Cc1ccc(CCN2CC(C(=O)NCCc3ccccc3)CC2=O)cc1` (centres undefined), the Potency was “inactive”.
In the case of `CCOC(=O)c1ccc(NC(=O)CSc2nnc(COc3ccccc3OC)n2C)cc1`, the Potency was “inactive”.
In the case of `Cc1ccc(-c2c[n+](CC(=O)Nc3ccccc3)c3n2CCC3)cc1`, the Potency was 11.6 µM (active).
With `C=CCNC(=O)CCCOc1cccc(C)c1` the Potency was “inactive”.
With `Cc1ccc(-n2c(SCC(=O)NCCC3=CCCCC3)nc3n[nH]c(C)c3c2=N)cc1Cl` the Potency was 3.26 µM (active).
For `CSc1ncccc1C(=O)Nc1ccc2c(c1)OCO2`, the Potency was “inactive”.
For `Cc1cc(Nc2ccc(Br)cc2F)n2ncnc2n1`, the Potency was “inactive”.
In the case of `COC(=O)/C=C(\Oc1ccccc1)C1(O)CCCCC1`, the Potency was “inactive”.
With `O=C(NCc1ccco1)C1CCCN(S(=O)(=O)c2cnc[nH]2)C1` (centres undefined) the Potency was “inactive”.
For `CCCc1nc2c(C)cc(-c3nc4ccccc4n3C)cc2n1Cc1ccc(-c2ccccc2C(=O)O)cc1`, the Potency was “inactive”.
In the case of `NS(=O)(=O)c1ccc(CCNC(=S)Nc2ccc(S(N)(=O)=O)cc2)cc1`, the Potency was “inactive”.
For `CCc1noc(C)c1C(=O)N1CCCSC1=Nc1ccccc1OC`, the Potency was “inactive”.
For `Oc1cc(O)c2c(c1)OC(c1ccc(O)c(O)c1)C(O)C2` (centres undefined), the Potency was “inactive”.
With `COC(=O)c1ccc(Cn2c(SCC(=O)N(C)c3ccccc3)nc3ccccc32)cc1` the Potency was 23.1 µM (active).
For `CSc1ccccc1NC(=O)C(C)N1C(=O)c2ccccc2S1(=O)=O` (centres undefined), the Potency was “inactive”.
For `COc1ccc(-c2cc(C(=O)NC(Cc3c[nH]c4ccccc34)C(=O)O)c(C)o2)cc1OC` (centres undefined), the Potency was 29.1 µM (active).
With `CC1(C)OC[C@@H](COC(=O)CCc2ccc(OC[C@@H](O)CNCCNC(=O)N3CCOCC3)cc2)O1` the Potency was “inactive”.
In the case of `CCOc1c(Cl)cc(/C=N/O)cc1OC`, the Potency was “inactive”.
With `COCCn1nnnc1C(c1cc2ccc(OC)cc2[nH]c1=O)N1CCc2ccccc2C1` (centres undefined) the Potency was “inactive”.
For `COc1ccc(NC(=O)COC(=O)c2ccncc2)c(OC)c1`, the Potency was “inactive”.
For `Brc1ccc2ncnc(NCc3cccnc3)c2c1`, the Potency was 20.6 µM (active).
In the case of `CCOC(=O)c1sc(=NC(=O)/C=C/c2cccs2)n(C)c1C`, the Potency was “inactive”.
For `CCOCc1nnc(NC(=O)CCC2CCCCC2)s1`, the Potency was “inactive”.
For `Cc1ccc(CNS(=O)(=O)CCNC(=O)c2ccccc2)cc1`, the Potency was “inactive”.
For `CCc1cc2c(NC(Cc3ccccc3)C(=O)O)ncnc2s1` (centres undefined), the Potency was “inactive”.
In the case of `COC(=O)CN(c1cccc(C(C)=O)c1)S(C)(=O)=O`, the Potency was “inactive”.
For `O=C(NNC(=O)c1ccc(-c2ccccc2)cc1)Nc1ccccc1`, the Potency was “inactive”.
For `CCc1ccc(NC(=O)Cn2c(=O)n(CCC(=O)NCc3ccc4c(c3)OCO4)c(=O)c3ccccc32)cc1`, the Potency was 9.2 µM (active).
For `CC(C)Oc1ccc(C(=O)Nc2cc(=O)n(C)c(=O)n2C)cc1`, the Potency was “inactive”.
For `O=C(NC(=S)Nc1ccccc1N1CCCCC1)c1ccc(F)cc1`, the Potency was “inactive”.
In the case of `CCOC(=O)c1c(-c2cccc(C)c2)csc1NC(=O)c1c(-c2ccccc2)noc1C`, the Potency was 23.1 µM (active).
For `O=C(NNS(=O)(=O)Cc1ccccc1)c1ccc([N+](=O)[O-])cc1`, the Potency was “inactive”.
In the case of `Cc1ccc(S(=O)(=O)N(C)C2(C)CCS(=O)(=O)C2)cc1` (centres undefined), the Potency was “inactive”.
With `Cc1ccc(C=O)cc1Cl` the Potency was “inactive”.
With `Cc1nc2nc3c(cn2n1)C(=O)CC(c1ccccc1)C3` (centres undefined) the Potency was “inactive”.
With `C[C@H](NC(=O)c1nc[nH]c1C(=O)NCC(=O)OC(C)(C)C)c1ccccc1` the Potency was “inactive”.
With `COc1cc2nc(N3CCN(C(=O)[C@@H]4CCCO4)CC3)nc(N)c2cc1OC` the Potency was “inactive”.
For `O=C(c1ccncc1)N1CCN(S(=O)(=O)c2cccc([N+](=O)[O-])c2)CC1`, the Potency was “inactive”.
With `COCCn1c(C)cc(C(=O)CSc2nc3ccccc3c(=O)n2C(C)COC)c1C` (centres undefined) the Potency was 9.2 µM (active).
With `Cc1ccc(CCC(=O)Nc2ncc(Cc3cc(Cl)ccc3Cl)s2)o1` the Potency was 0.58 µM (active).
With `CN1CCN(c2ccc(NC(=O)c3ccccc3)cc2)CC1` the Potency was “inactive”.
In the case of `CCc1nc(-c2cc(S(=O)(=O)N3CCN(c4ccc(OC)cc4)CC3)ccc2OC)no1`, the Potency was “inactive”.
For `COc1cc(OC)c(NC(=O)c2ccc(Br)o2)cc1Cl`, the Potency was “inactive”.
With `O=C1O/C(=C\c2ccc(O)cc2)C(O)=C1c1ccc(O)cc1` the Potency was “inactive”.
In the case of `CCCCN(C)CCCNC(=O)CN1N=C(c2ccc(OC)cc2)CCC1=O`, the Potency was “inactive”.
For `CCOc1cc2ccccc2cc1C(=O)Nc1ccccn1`, the Potency was “inactive”.
In the case of `CCCCNC(=O)C(C)N(CCN(C)C)C(=O)CCCCCN1C(=O)NC(c2ccc(Cl)cc2)C(C(=O)OCc2ccccc2)=C1C` (centres undefined), the Potency was 16.4 µM (active).
In the case of `CCCC1OC23CCCCC2C(C#N)(C#N)C1(C#N)C(=N)O3` (centres undefined), the Potency was 5.8 µM (active).
With `CCOc1ccc(C(=O)CCN2CCOCC2)cc1` the Potency was 20.6 µM (active).
For `Nc1ccc(C(=O)N2CCN(S(=O)(=O)c3ccc(Cl)cc3)CC2)cc1[N+](=O)[O-]`, the Potency was “inactive”.
For `Cc1ccc(NC(=O)Cn2nnc3sc4c(c3c2=O)CCC(C)C4)cc1` (centres undefined), the Potency was “inactive”.
With `O=C(O)c1ccc(NC(=O)c2cccs2)cc1` the Potency was “inactive”.
With `CCOc1ccc(N2C(=O)CC(N(O)c3ccccc3)C2=O)cc1` (centres undefined) the Potency was “inactive”.
In the case of `CC(=O)c1c(C)[nH]c(C(=O)OCC(=O)Nc2sc3c(c2C#N)CCCC3)c1C`, the Potency was 16.4 µM (active).
For `COc1ccc(N=C2SC(C(=O)Nc3ccc(F)cc3)CC(=O)N2C)cc1` (centres undefined), the Potency was “inactive”.
With `COc1cc2c(cc1/C=C1/NC(=O)N(c3ccccc3)C1=O)OCO2` the Potency was “inactive”.
For `O=C(NCCc1ccc(Cl)cc1)C1CCCN1C(=O)NCc1ccccc1` (centres undefined), the Potency was “inactive”.
